The list is not random: actives were taken first. Their share in the collection is about 3.4%.
TEAD-YAP block = TEAD-YAP interaction inhibition; HEK-TIYL cells, TEAD-Gal4/YAP UAS-luciferase luminescence; inhibition, % at 9.12 µM; 1.4% of 640,000 active; in the data active means inhibition above about 32%
FBW7 activator = human FBW7 E3 ligase activation, primary screen; 0.13% of 650,000 active; AlphaScreen FBW7–phospho-cyclin E peptide binding, activator screen; normalized activity (activation), % at 26.1 µM; Q969H0; in the data active means normalized activity above about 1.9%;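 further: purified mutant Fbw7 with reduced substrate affinity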
MITF inh = human MITF inhibition, primary screen; O75030; AID 1259374; AlphaScreen MITF homodimerization, bead proximity signal; 0.91% of 650,000 active; inhibition, % at 2.6 µM; in the data active means inhibition above about 50%
Target sequence (O75030 whole entry, looked up): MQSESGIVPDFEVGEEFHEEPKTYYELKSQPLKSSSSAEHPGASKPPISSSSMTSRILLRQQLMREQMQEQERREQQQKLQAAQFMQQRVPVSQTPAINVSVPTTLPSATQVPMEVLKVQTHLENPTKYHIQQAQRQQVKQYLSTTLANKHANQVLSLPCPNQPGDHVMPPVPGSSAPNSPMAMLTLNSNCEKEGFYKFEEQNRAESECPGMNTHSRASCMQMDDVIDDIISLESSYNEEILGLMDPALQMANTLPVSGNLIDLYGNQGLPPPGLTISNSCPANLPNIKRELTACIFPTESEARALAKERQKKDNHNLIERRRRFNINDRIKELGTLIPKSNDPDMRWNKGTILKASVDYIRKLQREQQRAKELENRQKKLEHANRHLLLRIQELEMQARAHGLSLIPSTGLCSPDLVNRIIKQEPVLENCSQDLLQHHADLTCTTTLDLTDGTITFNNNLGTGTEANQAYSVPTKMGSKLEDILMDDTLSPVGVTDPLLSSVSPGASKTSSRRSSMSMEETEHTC
GPR151 ag = activators of human GPR151; Q8TDV0; PathHunter beta-arrestin GPR151 cells, luminescence; activation, % at 11.2 µM; 1% of 650,000 active; AID 1508602; in the data active means activation above about 4.9%
Large screens that a line does not name were inactive.

O=C1CCCC2=C1C(c1ccccc1)Nc1ccc(C(=O)c3ccccc3)cc1N2 (stereo unspecified)	TEAD-YAP block 35
COc1cccc(/C=N/NC(=O)c2ccc(O)cc2O)c1O	TEAD-YAP block 42
CCCCC(=O)N/N=C(\C)CC(=O)Nc1cccc(I)c1	none
O=C(Nc1ccnn1C1CCN(C2CCN(Cc3ccccn3)CC2)CC1)C1CC1	none
CC1(C)CC(=O)C2=C(C1)NC(=S)NC2c1ccccc1 (stereo unspecified)	TEAD-YAP block 54.8
CCN(CC)c1nc(Nc2ccc(-n3ccnc3)cc2)nc(Nc2cc(OC)c(OC)c(OC)c2)n1	TEAD-YAP block 75
C=C1C(=O)OC23C1CCC(C)C2CCC1(C)OC13 (stereo unspecified)	TEAD-YAP block 61
CCOC(=O)C1CCN(C(=O)CSCc2c(Cl)cccc2Cl)CC1	none
CN(C)CCN(C)c1nc([C@H](N)Cc2cccc(F)c2)nc2ccc(-c3cn[nH]c3)cc12	FBW7 activator 2.7
COc1cccc(NC(=O)C(=O)NCC2CCCN2S(=O)(=O)c2ccccc2)c1 (stereo unspecified)	none
Cc1c(C(=O)OC2CCCC2)[nH]c2c1C(=O)CC(c1ccco1)C2 (stereo unspecified)	TEAD-YAP block 55
Cn1c(=O)n(C2(C)CSC2)c2ccccc21	none
O=C(OCc1nc2ccccc2s1)c1ccc(O)cc1	none
CC(C)(C)C1CCc2c(sc(NC(=O)c3cccc(Cl)c3)c2C(=O)O)C1 (stereo unspecified)	TEAD-YAP block 53
CC(=O)NC(c1ccc([N+](=O)[O-])cc1)c1ccc2cccnc2c1O (stereo unspecified)	TEAD-YAP block 84
CCCCOC(=O)c1cccc(NC(=O)/C=C/c2ccc(C(C)C)cc2)c1	none
Cc1cc2c(cc1C)C(c1cccc([N+](=O)[O-])c1)CC(=O)N2 (stereo unspecified)	none
Cc1ccn2cc(-c3ccc(F)cc3)nc2c1	TEAD-YAP block 73
O=C(N/N=C/c1ccccc1)c1cncc(Br)c1	none
Nc1cc[n+](CC(=O)c2ccc3c(c2)OCCO3)cc1	TEAD-YAP block 49.3
CCOc1ccc(-c2cn3c4ccccc4n(CCN(CC)CC)c3n2)cc1	none
COc1ccc(NS(=O)(=O)c2ccc(Oc3ccccc3OC)cc2)cc1	TEAD-YAP block 33
COCCCNC(=O)c1cnc(N2CCN(c3ccccc3OC)CC2)c2ccccc12	TEAD-YAP block 38
CCN1C(=O)/C(=C\c2cc(C)n(-c3ccc(Cl)cc3)c2C)C(C(=O)OC)=C1C	FBW7 activator 7.3
CNC(=O)C(=O)NCCC1CCCCN1S(=O)(=O)c1ccc(C)cc1 (stereo unspecified)	none
COC1CC(NC(=O)c2cnc(N3CCN(c4ncccn4)CC3)c3ccccc23)CC(OC)C1OC (stereo unspecified)	TEAD-YAP block 72
CC(C)NC(=O)c1ccc(COCC(F)(F)F)cc1	none
CC(C)(C)c1ccc(C2NC(=O)c3ccccc3N2)cc1 (stereo unspecified)	TEAD-YAP block 47.8
COc1ccccc1NC(=O)c1ccccc1C(F)(F)F	none
O=C1CCCN1CCCNc1nc(Nc2ccc(-n3ccnc3)cc2)nc2c1ncn2-c1ccccc1	TEAD-YAP block 51.8
COc1cccc(CN2CCN(C3CCN(C(C)=O)CC3)CC2CCO)c1 (stereo unspecified)	none
CC(C)C(=O)Nc1nc2ccc(F)cc2s1	none
O=C(NCc1ccccc1Cl)c1cccc2nc3ccccc3nc12	none
C=CCOC(=O)c1[nH]c2c(c1C)C(=O)CC(c1ccco1)C2 (stereo unspecified)	TEAD-YAP block 51
COc1cccc(COC(=O)Nc2ccc(-c3cn[nH]c3)cc2C(=O)N(C)C)c1	none
Cc1nc(-n2nc(-c3cccs3)cc2NC(=O)Cc2ccc(F)cc2)[nH]c(=O)c1Cc1ccccc1	none
CCc1ccc2[nH]c3nc(N/N=C/c4ccc(O)cc4)nnc3c2c1	none
O=C(Cn1c2c(c3ccccc31)CCC2)NC1=NCCS1	TEAD-YAP block 77.4
c1cc(-c2cncc(N3CCOCC3)c2)nc(Nc2ccc(OCCN3CCOCC3)cc2)n1	TEAD-YAP block 78
NC(=O)c1ccc(-c2nc(Nc3ccc(N4CCOCC4)cc3)c3[nH]cnc3n2)cc1	TEAD-YAP block 72.7
COc1ccc(/C(C)=N/NC(=S)NCCc2ccccc2)c(O)c1	MITF inh 87.3
O=[N+]([O-])c1ccn(Cc2ccccc2)n1	none
Oc1ccccc1/C=N/c1ccnn1-c1ccccc1	TEAD-YAP block 32
COC(CNC(=O)c1cnn2c(C)c(Cc3c(C)cc(C)cc3C)c(C)nc12)OC	TEAD-YAP block 50
CCC(Nc1ccc(Br)cc1)C(=O)N/N=C/c1cc([N+](=O)[O-])ccc1O (stereo unspecified)	TEAD-YAP block 43
CNc1c2ccccc2nc2ccccc12	TEAD-YAP block 71
CC1CC(C)CN(CCCNC(=O)c2cc3c(=O)n(C)c4ccccc4c3s2)C1 (stereo unspecified)	none
CC(=O)Nc1ccc(NC(=O)CSc2nnc(-c3ccncc3)n2C)cc1	none
O=C1CCCN1CCCNc1nc(Nc2ncccn2)nc2c1ncn2-c1ccccc1	none
COCCNC(=O)c1cc2c(=O)n3cccc(C)c3nc2n1C	none
Cc1cccn2c(=O)c(C=C3C(=O)NC(=S)NC3=O)c(N3CCCC3)nc12	none
Cc1sc2nc(-c3cccnc3)nc(NCCSCc3ccco3)c2c1C	TEAD-YAP block 67.9
Cc1ccc(N2CC(C(=O)Nc3ccccc3C(N)=O)CC2=O)cc1 (stereo unspecified)	none
N[C@H](Cc1cccc(Cl)c1)c1nc2ccc(-c3cn[nH]c3)cc2c(=O)[nH]1	TEAD-YAP block 69.3
Nc1ccccc1C(=O)NNC1CC(=O)N(c2ccccc2)C1=O (stereo unspecified)	none
O=C1C(=O)N(CNc2ccccc2)c2ccccc21	none
c1nc(NCC2CCCCC2)c2ccsc2n1	TEAD-YAP block 36
OCCNc1c2ccccc2nc2ccccc12	TEAD-YAP block 71
COC(=O)CCCCCNC(=O)COc1ccc(Cl)cc1Cl	TEAD-YAP block 69.1
COc1ccc(/C=C/C(=O)Nc2ccccc2F)cc1	TEAD-YAP block 80
CC(C)(C)C(=O)Nc1nnc(SCC(=O)Nc2ccc(C(F)(F)F)cc2)s1	none
O=C(OCc1ccccc1)N1CCN2C(=O)[C@H]3CCCN3C(=O)[C@H]2C1	none
COc1cc(CNc2ccc(-c3cccc(C(C)=O)c3)cn2)cc(OC)c1OC	TEAD-YAP block 34
Oc1c(C(c2ccncc2)N2CCCC2)ccc2cccnc12 (stereo unspecified)	MITF inh 76
Cc1cccc(Nc2nc3nonc3nc2Nc2ccc(I)cc2)c1C	none
Cc1c(C(=O)CSc2ccc(Br)cc2)sc2ncnn12	none
CCOC(=O)CNC(=O)CN1CCC(Cn2cnc3cc(C)c(C)cc32)CC1	none
CCOc1ccc(OC)cc1/C=N/NS(=O)(=O)c1ccc(Cl)cc1	TEAD-YAP block 64.5
CCOCCCNCC(=O)Nc1ccc(N2CCCC2)cc1	none
N#Cc1ccc(-c2cnc3ccc(NCCc4cccnc4)nn23)cc1	TEAD-YAP block 34
CCN(CCN(C)C)c1ncnc2c1cnn2-c1ccc(Cl)cc1	TEAD-YAP block 50.0
C=CCN1C(=O)/C(=C/c2cc(C)n(CC)c2C)SC1=S	none
O=C(CCl)NCCSc1ccc(Cl)cc1	TEAD-YAP block 57
